Laboratory results taken from PubChem BioAssay (Tox21).
Records with an inconclusive call do not appear. Calls of active or inactive are those of the source. Unless noted, calls follow the shape of the dose curve; as a rule, active = well fitted curve in the direction sought with a large enough effect in the repeat runs; inconclusive = weak or mixed curves; inactive = no such curve, though single readings can be large; an effect the other way counts as inactive or inconclusive. Where a SMILES comes first, the peptide text is derived from it. [ ]: non-standard residue; d: D form. pGlu = O=C1CC[C@@H](C(=O)O)N1

What was measured:
[1] = qHTS assay to identify small molecule that activate the aryl hydrocarbon receptor (AhR) signaling pathway - cell viability counter screen (AID 743086);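 also: HepG2 liver cells carrying the AhR DRE luciferase reporter; series mostly up to about 70 µM; nearly all actives have a fitted effect of over 45% in size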
How it was run: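 HepG2-AhR-luc (HG2L7.5c1) cells, 4000/well, treated 24 h at 37 C with compound; viability measured as CellTiter-Fluor fluorescence after 30 min in the same wells as the luciferase read.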

[2] = target: Peroxisome proliferator-activated receptor gamma (Homo sapiens) (UniProt P37231); experiment: qHTS assay to identify small molecule agonists of the peroxisome proliferator-activated receptor gamma (PPARg) signaling pathway (AID 743094; active = well fitted activation curve with a large enough effect in the signal ratio in the repeat runs, not every such curve was filed as active; the % refers to the signal ratio)
Peroxisome proliferator-activated receptor gamma (Homo sapiens), sequence (P37231 whole entry, looked up): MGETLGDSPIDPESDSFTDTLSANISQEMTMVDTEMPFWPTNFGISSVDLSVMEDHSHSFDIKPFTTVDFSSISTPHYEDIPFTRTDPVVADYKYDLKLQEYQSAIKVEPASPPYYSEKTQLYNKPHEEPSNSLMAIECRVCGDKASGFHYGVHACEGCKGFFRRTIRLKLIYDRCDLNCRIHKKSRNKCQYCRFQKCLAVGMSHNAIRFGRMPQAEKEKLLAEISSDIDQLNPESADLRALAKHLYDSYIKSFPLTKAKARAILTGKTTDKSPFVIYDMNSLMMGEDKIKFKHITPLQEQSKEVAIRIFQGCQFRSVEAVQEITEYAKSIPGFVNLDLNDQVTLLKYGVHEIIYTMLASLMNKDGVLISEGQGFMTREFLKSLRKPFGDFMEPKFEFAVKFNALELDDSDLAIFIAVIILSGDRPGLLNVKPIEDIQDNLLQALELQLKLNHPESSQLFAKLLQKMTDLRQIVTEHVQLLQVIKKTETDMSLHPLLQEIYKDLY
How it was run: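 Cell-based bla reporter, HEK293H background, PPARg-driven UAS. Pre-incubation 5 h, 37C, 5% CO2. Compound 17 h, 37C. Substrate 1 h RT; fluorescence.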

[3] = target: Peroxisome proliferator-activated receptor gamma (Homo sapiens) (UniProt P37231); experiment: qHTS assay to identify small molecule antagonists of the peroxisome proliferator-activated receptor gamma (PPARg) signaling pathway (AID 743191; calls by dose curve; also: series mostly up to about 63 µM; nearly all actives have a fitted effect of over 30% in size)
How it was run: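 GeneBLAzer PPARg UAS-bla HEK293H cells, 5 h post-plating, exposed to compounds 17 h at 37C. LiveBLAzer B/G FRET substrate added for 1 h at room temperature; beta-lactamase reporter read by fluorescence intensity.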

[4] = qHTS assay for small molecule agonists of the antioxidant response element (ARE) signaling pathway (AID 743202; active = well fitted activation curve with a large enough effect in the signal ratio in the repeat runs, not every such curve was filed as active; the % refers to the signal ratio)
How it was run: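 HepG2 ARE-bla reporter line, 2,000 cells/well; 5 h preincubation 37 C/5% CO2; compound (DMSO) 16 h 37 C; B/G FRET substrate 2 h RT; fluorescence intensity.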

[5] = qHTS assay for small molecule agonists of the antioxidant response element (ARE) signaling pathway - cell viability counter screen (AID 743203; calls by dose curve; also: nearly all actives have a fitted effect of over 55% in size)
How it was run: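 Measured in the same wells as the beta-lactamase ARE reporter, this read-out is CellTiter-Glo luminescence from HepG2 ARE-bla cells given compounds for 16 hrs.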

[6] = qHTS assay for small molecule activators of the heat shock response signaling pathway - cell viability counter screen (AID 743209); also: nearly all actives have a fitted effect of over 50% in size
How it was run: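 Same-well multiplex: after 2.5 h room-temperature incubation with LiveBLAzer B/G substrate and fluorescence reading, CellTiter-Glo reagent was added to HSE-bla HeLa cells that had received compound for 5 h at 37 C; luminescence read after 30 min.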

[7] = qHTS assay for small molecule activators of the heat shock response signaling pathway (AID 743210; active = well fitted activation curve with a large enough effect in the signal ratio in the repeat runs, with a control signal flat, not every such curve was filed as active; the % refers to the signal ratio;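 also: HeLa cells with beta-lactamase reporter driven by heat shock elements; series mostly up to about 63 µM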)
How it was run: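 Beta-lactamase reporter read-out: FRET substrate fluorescence after 2.5 h at RT, following 5 h compound treatment at 37 C of HeLa cells carrying HSE-driven bla reporter; quantitative HTS format.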

[8] = qHTS assay to identify small molecule agonists of the peroxisome proliferator-activated receptor delta (PPARd) signaling pathway - cell viability counter screen (AID 743211); also: nearly all actives have a fitted effect of over 55% in size
How it was run: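 Counter screen for cytotoxicity run in parallel with the PPARd reporter screen. Beta-lactamase reporter HEK293H cells exposed to compounds 17 h; ATP-based CellTiter-Glo luminescence quantified viability.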

[9] = qHTS assay to identify small molecule antagonists of the peroxisome proliferator-activated receptor gamma (PPARg) signaling pathway - cell viability counter screen (AID 743194); also: nearly all actives have a fitted effect of over 55% in size
How it was run: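 Cytotoxicity counter screen in PPARg-bla HEK293H cells, same wells as reporter assay. Compounds plus 50 nM rosiglitazone (final) for 17 h at 37 C, then viability read by CellTiter-Glo luminescence.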

Measured: Potency

CN(C)C(=O)Oc1ccc[n+](C)c1
not listed: [9]
inactive: all other assays above

O=C(O)c1cn(C2CC2)c2cc(N3CCNCC3)c(F)cc2c1=O
not listed: [4] | [5] | [6]
inactive: all other assays above

O=S(=O)(O)c1cccc2c(S(=O)(=O)O)cccc12
not listed: [7] | [9]
inactive: all other assays above

CC(CC=O)CC(C)(C)C (stereo not given)
not listed: [4] | [6]
inactive: all other assays above

CC(COc1ccccc1)NN (stereo not given)
not listed: [3] | [7]
inactive: all other assays above

Cc1ccc(-c2ccccc2C#N)cc1
not listed: [1] | [2]
inactive: all other assays above

Cc1ccc(C(=O)c2ccccc2)cc1
not listed: [1] | [3]
inactive: all other assays above

CC(C)C(=O)OC(=O)C(C)C
not listed: [2] | [3] | [9]
inactive: all other assays above

O=C1NC(=O)C2CC=CCC12 (stereo not given)
not listed: [2] | [3] | [9]
inactive: all other assays above

CCOC(=O)COc1cc(-n2ncc(C(F)(F)F)c(C)c2=O)c(F)cc1Cl
not listed: [1]
inactive: all other assays above

CN(C)CCCCCCN(C)C
inactive: [4] | [5] | [7] | [8]

CCCCCCCCCCCCSC
not listed: [1] | [4] | [9]
inactive: all other assays above

CC1=NN(c2cccc(S(=O)(=O)O)c2)C(=O)C1
inactive: [3] | [9] | [5] | [7] | [8]

Cc1onc(-c2c(Cl)cccc2Cl)c1C(=O)Cl
not listed: [1] | [2] | [3]
inactive: all other assays above

CCNC(=O)[C@@H]1CCCN1C(=O)[C@H](CCCN=C(N)N)NC(=O)[C@H](CC(C)C)NC(=O)CNC(=O)[C@H](Cc1ccc(O)cc1)NC(=O)[C@H](CO)NC(=O)[C@H](Cc1c[nH]c2ccccc12)NC(=O)[C@H](Cc1cnc[nH]1)NC(=O)[C@@H]1CCC(=O)N1 ([pGlu]HWSYGLRP-NHEt)
not listed: [1] | [2] | [7]
inactive: all other assays above

O=C(CO)[C@@H](O)[C@H](O)[C@H](O)CO
inactive: [2] | [4] | [5] | [7] | [8]

NC(=O)NC1N=C([O][Al])NC1=O (stereo not given)
inactive: [3] | [9] | [5] | [8]

CC(C)(C#N)Nc1nc(Cl)nc(NC2CC2)n1
not listed: [1]
inactive: all other assays above

CCOC(=O)C(=O)CCCCCCl
not listed: [1] | [2]
inactive: all other assays above

CCCn1cc[n+](C)c1C
inactive: [1] | [5] | [6] | [8]

CO[Si](C)(OC)c1ccccc1
not listed: [1] | [6]
inactive: all other assays above

COc1cc2c(cc1OC)-c1cc3ccc(OC)c(OC)c3c[n+]1CC2
not listed: [1] | [7]
inactive: all other assays above

COCCOCC(OC)OC
not listed: [1] | [2] | [7]
inactive: all other assays above

CNCC(O)c1ccc(O)c(O)c1 (stereo not given)
not listed: [1] | [2]
inactive: all other assays above

Cc1nc(C2CCCCC2)c(-c2ccc(S(N)(=O)=O)c(F)c2)o1
inactive: [9] | [5] | [7] | [8]

O=[N+]([O-])c1cncn1CCN1CCOCC1
not listed: [1] | [2]
inactive: all other assays above

CC(C)(C)OC(=O)c1cccc(N)c1
not listed: [1] | [7]
inactive: all other assays above

CCOc1c(N2CCOCC2)cnn(C)c1=O
not listed: [1] | [2] | [3]
inactive: all other assays above

O=C1c2ccccc2C(=O)c2cc(O)ccc21
not listed: [1] | [4] | [9]
inactive: all other assays above

CCCC(=O)O[C@]1(C(=O)CC)CC[C@H]2[C@@H]3CCC4=CC(=O)CC[C@]4(C)[C@H]3[C@@H](O)C[C@@]21C
inactive: [9] | [5] | [6] | [7]

NCCCC(N)(C(=O)O)C(F)F (stereo not given)
inactive: [1] | [9] | [4] | [5] | [8]
